Measurements published in PubChem BioAssay AID463173 (ICCB-Longwood Screening Facility, Harvard Medical School, 2010).
The campaign covered roughly 52,000 compounds. About 4,300 (8.3%) were called active. No stated cut-off is given here; in the data, active means survival mostly below about 52% (no sharp cut-off); inactive means mostly above about 56%. This excerpt belongs to a sample that is enriched for actives.

system: DeltatarO mutant; assay: S. aureus survival, RN4220 and DeltatarO strains – OD600, teichoic acid synthesis inhibitors, primary screen (AID 463173); conditions: S. aureus RN4220 wild type/DeltatarO growth, OD600, 18 h, stronger effect = lower value, screened at 18.75 µg/mL (by protocol)

Row | Compound | survival
1 | CC(=O)Nn1c(C)nc2ccccc2c1=O | 75% (inactive)
2 | CCOC(=O)c1cc(OC(=O)c2ccc(OC)cc2)n(-c2ccccc2)n1 | 59% (active)
3 | CCCn1c(=O)n(-c2cc(Cl)c(OC)cc2OC)c(=O)c2c3c(sc21)CN(C(C)=O)CC3 | 62% (inactive)
4 | O=C(NCc1ccco1)c1ccc2c(c1)N(Cc1ccc(Cl)cc1)C(=O)c1ccccc1S2 | 71% (inactive)
5 | COc1cccc(NC(=O)CSc2nc3ccccc3n2C)c1 | 37% (active)
6 | CC(C)CCOc1ccc(C(=O)NCC2OCCc3ccccc32)cc1 (stereo unspecified) | 39% (active)
7 | Cc1ccc(C)c(NC(=O)c2cc(S(=O)(=O)NCCC3=CCCCC3)ccc2F)c1 | 52% (active)
8 | CCOc1ccccc1CNS(=O)(=O)c1cnc(N)nc1 | 79% (inactive)
9 | CCN(c1ccc(Cl)cc1)S(=O)(=O)c1nnc(NC(=O)c2ccccc2C)s1 | 8% (active)
10 | CCc1ccc(C2c3c(n[nH]c3C)C(=O)N2c2ccc(C)cc2)cc1 (stereo unspecified) | 8% (active)
11 | N#Cc1ccc(NC(=O)c2ccc3c(c2)nnn3C2CCCC2)cc1 | 126% (inactive)
12 | COc1ccc(Cn2c(SCC(=O)Nc3ccc(OC)cc3)nc3ccccc32)cc1 | 88% (inactive)
13 | CCN(c1ccccc1)S(=O)(=O)c1nnc(NC(=O)c2ccccc2OC)s1 | 47% (inactive)
14 | Cc1cccc(N2CCN(C(=O)C3CCN(Cc4nc(-c5ccc(Cl)cc5)oc4C)CC3)CC2)c1C | 60% (inactive)
15 | CCc1cccc(C)c1NC(=O)CSc1nc2ccccc2nc1N1CCOCC1 | 81% (inactive)
16 | COc1ccc(C)cc1NC(=O)N1CCC(CN2CCC(C)CC2)CC1 | 91% (inactive)
17 | Cc1nnc(N2CCN(C(=O)NC(C)C)CC2)c2nn(-c3ccccc3)c(C)c12 | 72% (inactive)
18 | CC12CN3CC(C)(CN(C1)C3(C)CSc1c[nH]c3ccccc13)C2=O (stereo unspecified) | 76% (inactive)
19 | Cn1nnc2c(N3CCN(c4ccc(F)cc4)CC3)ncnc21 | 99% (inactive)
20 | CCOc1ccc(-n2c(SCC(=O)Nc3ccc(CC)cc3)nc3c(oc4ccccc43)c2=O)cc1 | 71% (inactive)
21 | COc1ccc(Nc2ncnc3sc4c(c23)CCCC4)cc1 | 69% (inactive)

Row | Compound | survival
22 | CCN(c1ccc(Cl)cc1)S(=O)(=O)c1nnc(NC(=O)C(C)C)s1 | 84% (inactive)
23 | O=C(NCCCc1nc2ccccc2n1Cc1ccc(Cl)cc1)C1CCCCC1 | 64% (inactive)
24 | O=C(Nc1ccc(Br)cc1)c1ccc2c3c(onc13)-c1ccccc1C2=O | 72% (inactive)
25 | CCOc1ccc2c(c1)c(=O)c(S(=O)(=O)c1ccc(C)cc1)cn2Cc1ccccc1Cl | 82% (inactive)
26 | COc1ccc(OC)c(CNC(=O)CSc2c3c(nc4cc(Cl)ccc24)CCCC3)c1 | 68% (inactive)
27 | COc1ccc(CNC(=O)c2cc3c(=O)n(Cc4cccnc4)ccc3nc2C)cc1 | 37% (active)
28 | Cn1nc(-c2ccccc2F)c2cc(C(=O)NCc3ccc(Cl)cc3)sc21 | 87% (inactive)
29 | Cc1c(C(=O)NCc2cccc(Br)c2)oc2ccc3c(c12)C(=O)CC(C)(C)O3 | 61% (inactive)
30 | COc1ccc(-c2csc(-c3c(N)c(C(=O)c4ccccc4)n4ccccc34)n2)cc1 | 77% (inactive)
31 | COc1cc(NC(=O)Nc2cccc(-c3noc(C)n3)c2)cc(OC)c1OC | 128% (inactive)
32 | CC1=C(C(=O)Nc2ccc(Cl)cc2)C(c2cccs2)n2nc(SCc3cccc(Cl)c3)nc2N1 (stereo unspecified) | 89% (inactive)
33 | COc1cccc(-c2noc(C3CCCN(S(=O)(=O)c4ccccc4F)C3)n2)c1 (stereo unspecified) | 65% (inactive)
34 | CCc1ccccc1NC(=O)c1c(NC(=O)c2ccccc2)sc2c1CCCC2 | 42% (active)
35 | CC(C(=O)c1ccccc1)C1(O)C(=O)Nc2ccccc21 (stereo unspecified) | 94% (inactive)
36 | O=C(NCCCN1CCN(c2ccccc2)CC1)c1sc2ncccc2c1-n1cccc1 | 91% (inactive)
37 | CCc1ccc(NC(=O)Cc2csc(COc3cccc(C)c3)n2)cc1 | 88% (inactive)
38 | Fc1cccc(Cl)c1CNCCSc1nnnn1-c1ccccc1 | 79% (inactive)
39 | O=C1CN=C(Nc2ccccc2Cl)N1Cc1ccccc1 | 110% (inactive)
40 | Cc1nc2c(C(=O)NCCc3ccc(Cl)cc3)c[nH]n2c(=O)c1Cc1ccc(Cl)cc1 | -14% (active)
41 | CCOc1ccc(Nc2nc(C)c(NC(=O)c3cccc(OC)c3)c(Nc3ccc(OCC)cc3)n2)cc1 | 112% (inactive)
42 | CCOc1cccc(CC(=O)N2CCc3c([nH]c4ccccc34)C2c2ccc(SC)cc2)c1OCC (stereo unspecified) | 107% (inactive)

Row | Compound | survival
43 | CCN(CC)C(=O)c1sc(NC(=O)c2nc3ncccn3n2)c(C(=O)OC)c1C | 137% (inactive)
44 | CC(C)Sc1ncc(Cl)c(C(=O)Nc2ccc(S(=O)(=O)N(C)c3ccccc3)cc2)n1 | 55% (inactive)
45 | Cc1cc(C)cc(NS(=O)(=O)c2cc3[nH]c(=O)c(=O)[nH]c3cc2C)c1 | 87% (inactive)
46 | Cc1cccc(N(CC(=O)NCCc2ccccc2)S(=O)(=O)c2ccccc2)c1C | 56% (active)
47 | O=C(CN1CCCC1)N1c2ccccc2Sc2ccccc21 | 88% (inactive)
48 | CCOC(=O)c1cnc2ccc(Br)cc2c1NCCN1CCOCC1 | 76% (inactive)
49 | COc1cccc(CNS(=O)(=O)c2cnc(N)nc2)c1 | 64% (inactive)
50 | CCOc1ccc(NC(=O)C(CC(C)C)N2Cc3ccccc3C2=O)cc1 (stereo unspecified) | 130% (inactive)
51 | O=C(CSCc1ccccc1Cl)N1CCN(c2ccc(F)cc2)CC1 | 46% (active)
52 | CCCNC(=O)CSc1nc2ccccc2nc1Cc1ccc(Cl)cc1 | 74% (inactive)
53 | Cc1cc(C)c2c(=O)c3c(oc2c1)C(=O)N(Cc1ccco1)C3c1ccc(F)cc1 (stereo unspecified) | 53% (inactive)
54 | CCOC(=O)c1c(C)[nH]c(C)c1S(=O)(=O)NCC(=O)Nc1cc(C)ccc1OC | 60% (inactive)
55 | O=C(NCc1ccc(F)cc1)c1ccc2c(O)c(S(=O)(=O)c3ccccc3)c(=O)[nH]c2c1 | 66% (inactive)
56 | Cc1ccccc1C(=O)Nc1c(C(=O)Nc2cccc(F)c2)oc2ccccc12 | 46% (active)
57 | COC(=O)c1ccc(Cl)cc1NC(=O)N1CCC(CN2CCCC2)CC1 | 84% (inactive)
58 | COc1ccc2cc(C(=O)NCc3ccc4c(c3)CCN4C(=O)c3ccccc3)[nH]c2c1 | -1% (active)
59 | CCOC(=O)c1cnc(N2CCN(c3ccc(OC)cc3)CC2)c2ccccc12 | 97% (inactive)
60 | CNS(=O)(=O)c1cn(CC(=O)N2CCN(c3ccc(Cl)cc3)CC2)cc1S(=O)(=O)NC | 106% (inactive)
61 | Cc1ccc(CNC(=O)c2cc(S(=O)(=O)N3CCCCCC3)cn2C)cc1 | 74% (inactive)
